# PubChem BioAssay (NCI)
# Values joined by “and” are separate entries in the source; they are usually repeats but may differ in a detail not shown here. Equal values may be shown once. Compounds without any hit were thinned out: in the full panel of roughly 79,000, 15% have a hit. A number with no mark means an inactive call. Active and inactive are the calls of the source. No stated cut-off is given here; in the data, active means growth inhibition above about 70%; inactive means the rest.
# Key:
# [1] = NCI Yeast Anticancer Drug Screen. Data for the rad50 strain (AID 155);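 further: 0% = growth of vehicle-only cultures of the same strain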; settings: S. cerevisiae rad50 strain growth inhibition; at 50.0 µM; stronger effect = higher value
# In short: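 Compounds were tested on a yeast strain with an engineered DNA damage repair alteration; the reported value is growth inhibition normalised to vehicle treatment.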
# [2] = NCI Yeast Anticancer Drug Screen. Data for the mec2-1 strain (AID 157); settings: S. cerevisiae mec2-1 strain, at 50.0 µM, stronger effect = higher value
# In short: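 Strain: mec2-1 (DNA repair/cell cycle alteration). Compound exposure, then growth measured; inhibition expressed relative to vehicle.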
# [3] = NCI Yeast Anticancer Drug Screen. Data for the sgs1 mgt1 strain (AID 161);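 further: 0% = growth of cultures given vehicle only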; settings: S. cerevisiae sgs1 mgt1 strain, at 50.0 µM, stronger effect = higher value
# In short: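 Test agents were incubated with a DNA-repair-mutant yeast strain. Growth was then read and compared against vehicle-treated controls.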
# [4] = NCI Yeast Anticancer Drug Screen. Data for the cln2 rad14 strain (AID 165);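 further: 0% = growth equal to vehicle treated cultures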; settings: S. cerevisiae cln2 rad14 strain, at 50.0 µM, stronger effect = higher value
# In short: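 Compounds are applied to the cln2 rad14 yeast strain, and growth is then compared with that of vehicle-treated cultures to give inhibition.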
# [5] = NCI Yeast Anticancer Drug Screen. Data for the bub3 strain (AID 167); settings: S. cerevisiae bub3 mutant strain, at 50.0 µM, stronger effect = higher value
# In short: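 Growth of a checkpoint-deficient yeast mutant is measured after compound exposure. Values represent inhibition relative to vehicle.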
# [6] = NCI Yeast Anticancer Drug Screen. Data for the mlh1 rad18 strain (AID 175); settings: S. cerevisiae mlh1 rad18 strain growth inhibition; at 50.0 µM; stronger effect = higher value
# In short: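 Read-out is yeast growth inhibition, calculated against vehicle-only controls. The compound was applied to a strain engineered with DNA damage repair alterations.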
SMILES,growth inhibition [1],growth inhibition [2],growth inhibition [3],growth inhibition [4],growth inhibition [5],growth inhibition [6]
O=C(O)c1ccccc1N=Nc1ccc(N(CCCl)CCCl)cc1,21.6% and 13.4%,14.2% and -11.7%,3.7% and -2.9%,10.8% and 20.6%,16.7% and -4.5%,31.1% and 8.15%
Oc1ccc(Nc2c3ccc(Cl)cc3nc3ccc(-c4ccccc4)cc23)cc1CN(CCCl)CCCl,98.4% (active),98.7% (active),98.8% (active),98.3% (active),93.5% (active),97.5% (active)
c1ccc(C(NC2=NCCO2)c2ccccc2)cc1,-19%,-33%,-60.8%,-21.5%,-17.2%,-45.8%
O=N[O-].O=N[O-].[Co].[NH2-].[NH2-].[NH2-].[NH2-],0.1%,-11.5%,-3.5%,-14.3%,2.15%,26.9%
CCCCCCCCCCCCCCCCCC(=O)NC(CC(=O)OCCCCCC)c1ccc(N(CCCl)CCCl)cc1 (stereo not given),-2.6%,10.8%,12.8%,-6.5%,-3.9%,22.6%
CC(C)OP(=S)(OC(C)C)SSSP(=S)(OC(C)C)OC(C)C,14.2%,3.75%,1.95%,-3.1%,12.7%,6.25%
CCCCOP(=S)(Nc1ccccc1)OCCCC,91% (active),40.7%,81.8% (active),42%,73.5% (active),82.2% (active)
COc1ccc2c(c1)C(=O)C(N)C2 (stereo not given),2%,1.95%,0.5%,-21.6%,7.4%,20.1%
CCCCC[N+]1=Cc2cc(O)c(O)cc2CC1,-11.1%,-5.7%,1.75%,-24.9%,-12.4%,-21.7%
CC(=O)c1ccccc1N=Nc1ccc(N(CCCl)CCCl)cc1,-9.5%,-5.5%,0.15%,18%,15.2%,-0.05%
COc1ccc(CC#N)cc1,-51.1%,-5.25%,19.4%,-35%,1.4%,15.2%
C=CCN(CC=C)C1CCOC(OC)C1O (stereo not given),-19.4%,-20.5%,-9.35%,-5.05%,-12%,-14.2%
Cc1coc2c1CCC(C)C2 (stereo not given),-6.65%,-24.8%,-5.5%,1.55%,1.65%,-5.9%
Cc1ccccc1-n1c(CCl)nc2ccc(Br)cc2c1=O,18.4%,2.6%,12.6%,6.05%,1.35%,27.1%
CCCCCCCC(=O)O.[Pb],3.55%,5.55%,3%,13.9%,-6%,14.8%
Cc1cc(OCC2=NCCN2)c(C)c(C)c1Cl,44.3%,26.9%,36.1%,51%,9.2%,79.3% (active)
CC(=O)C1C(c2ccccc2)C2(C)OC(=O)C(C#N)C12C (stereo not given),-17.6%,18.9%,9%,32.3%,21.8%,33.2%
CCCCCCCCCl,14.7%,-4.7%,7.75%,20.1%,8.4%,-8.5%
Nc1cc(N)nc(N)n1,18.1%,-2.9%,1.35%,-4.6%,-18.9%,6.2%
O=c1oc2ccccc2c(O)c1C(c1ccc(O)cc1)c1c(O)c2ccccc2oc1=O,-1.35%,3.1%,-6.4%,-2.95%,-3%,-33.9%
